# Experimental data: PubChem BioAssay (Tox21)
# Records with an inconclusive call do not appear. A call without a number means that no potency is given here. Active and inactive are the calls of the source. The call rests on the fitted dose curve.
# Assay: qHTS assay to identify small molecule antagonists of the estrogen receptor alpha (ER-alpha) signaling pathway using the BG1 cell line (AID 743080);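 further: BG1 cells stimulated with 17beta-estradiol alongside compound; nearly all actives have a fitted effect of over 25% in size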
# Details: BG1Luc4E2 ERE-luciferase antagonist mode, luminescence; series mostly up to 70.3 µM
# Description: National Center for Advancing Translational Sciences [NCATS]
# NIH Chemical Genomics Center [NCGC]
# U.S. Environmental Protection Agency [EPA]
# National Institutes of Environmental Health Sciences [NIEHS]
# National Toxicology Program [NTP]
# U.S. Food and Drug Administration [FDA]
# Estrogen receptor (ER), a nuclear hormone receptor, plays an important role in development, metabolic homeostasis and reproduction. Endocrine disrupting chemicals (EDCs) and their interactions with steroid hormone receptors like ER causes disruption of normal endocrine function. Therefore, it is important to understand the effect of environmental chemicals on the ER signaling pathway. To identify ER antagonists, BG1-Luc-4E2 cell line (provided by Dr. Michael Denison from University of California) has been used to screen the Tox21 10K compound library. BG1Luc4E2 cell line endogenously expresses full-length ER-alpha and is stably transfected with a plasmid containing four estrogen responsive elements (ERE) upstream of a luciferase reporter gene.
# Tox21 Assay Protocol Summary:
# BG1-Luc-4E2 cells were cultured in phenol red free assay medium containing 10% charcoal stripped FBS for 5 days before the assay was performed. The cells were dispensed at 4,000 cells/4 uL of assay medium per well into white wall/solid-bottom 1536-well plates using a Multidrop Combi (ThermoFisher Scientific, Waltham, MA) dispenser. The assay plates were incubated at a 37C and 5% CO2 for 24 h, and then 23 nL of compounds dissolved in DMSO, positive controls or DMSO only was transferred to the assay plate using a Pintool station (Kalypsys, San Diego, CA), followed by addition of 1 uL of 17beta-estradiol in assay medium using a Flying Reagent Dispenser (Aurora Discovery, San Diego, CA). After the plates were incubated at 37 C and 5% CO2 for 21.5 h, 1 uL of CellTiter-Fluor reagent (Promega, Madison, WI) of measuring cytotoxicity was added using Flying Reagent Dispenser (FRD) to each well. The assay plates were incubated at 37 C and 5% CO2 for additional 30 min and the fluorescence intensity was quantified by a ViewLux plate reader (PerkinElmer, Shelton, CT). For measuring luciferase reporter gene activity, 4 uL of ONE-Glo reagent (Promega) was added to each plate using an FRD and luminescence was quantified by a ViewLux plate reader after 30 min incubation at room temperature.
# Potency means the concentration at half of the fitted maximal effect.
SMILES,Potency,"activity change, negative = inhibition"
Nc1cccc([N+](=O)[O-])c1,inactive,
C=C1[C@H]2CC[C@@H]3[C@H]2C(C)(C)CCC[C@]13C,inactive,
Brc1c2ccccc2c(Br)c2ccccc12,,-5.5% [at 8.47 µM] (inactive)
CCOC(=O)c1cccnc1,inactive,
C=C(C)C(=O)OCCOCC,inactive,
O=C1OC(CN2CCOCC2)CN1/N=C/c1ccc([N+](=O)[O-])o1 (stereo not given),inactive,
c1cc(CCCc2ccncc2)ccn1,inactive,
CCCCC(CC)CN1C(=O)C2C3C=CC(C3)C2C1=O (stereo not given),inactive,
CC(=O)c1cccc([N+](=O)[O-])c1,inactive,
CCOC(=O)Cc1cccc2ccccc12,inactive,
CC(=O)[O][Al][O]C(C)=O,inactive,
O=S(c1cc(Cl)cc(Cl)c1O)c1cc(Cl)cc(Cl)c1O,inactive,
CC[N+](C)(CC)CCOC(=O)C(O)(c1ccccc1)C1CCCCC1 (stereo not given),inactive,
CCCCCCCN,inactive,
O=C1[C@H]2CCCC[C@H]2C(=O)N1CCCCN1CCN(c2nsc3ccccc23)CC1,inactive,
CN(C)c1ccc(CCO)cc1,inactive,
CCCCCCCCCCCCCCOS(=O)(=O)O,inactive,
CC(C)CC(=O)C1C(=O)c2ccccc2C1=O,inactive,
N=c1ccn2c(n1)O[C@H]1[C@H](O)[C@@H](CO)O[C@H]12,inactive,
C[N+]1(CC2COC(c3ccccc3)(C3CCCCC3)O2)CCCCC1 (stereo not given),inactive,

SMILES,Potency,"activity change, negative = inhibition"
CC1CCC(=O)C1=O (stereo not given),inactive,
CCO[C@H](Cc1ccc(OCCc2ccc(OS(C)(=O)=O)cc2)cc1)C(=O)O,inactive,
CN(Cc1ccc(C(C)(C)C)cc1)Cc1cccc2ccccc12,inactive,
COCC(C)OC(C)=O (stereo not given),inactive,
CCCCCCCCO[C@@H]1O[C@H](CO)[C@@H](O)[C@H](O)[C@H]1O,inactive,
CC(=O)c1ccc2c(c1)N(CCCN1CCC(CCO)CC1)c1ccccc1S2,inactive,
O=C(Nc1ccc(S(=O)(=O)N2CCOCC2)cc1)c1cc(Cl)ccc1NS(=O)(=O)c1ccc(Cl)s1,inactive,
CCCCCCCCCCO[C@@H]1O[C@H](CO)[C@@H](O)[C@H](O)[C@H]1O,inactive,
CCCOC(C(=O)OC1CCN(C)CC1)(c1ccccc1)c1ccccc1,inactive,
CCN(CC)c1ccc2c(-c3ccccc3C(=O)O)c3ccc(=[N+](CC)CC)cc-3oc2c1,inactive,
CCCCC1=NC2(CCCC2)C(=O)N1Cc1ccc(-c2ccccc2-c2nn[nH]n2)cc1,inactive,
CC1=CC=C(C(C)C)CC1,inactive,
CCOc1ccc(O)cc1,inactive,
CC(C)(C)Cl,inactive,
CN(C)CCN(Cc1ccccc1)c1ccccn1,inactive,
CN1C[C@H]2c3ccccc3Oc3ccc(Cl)cc3[C@@H]2C1,inactive,
CCOc1ccc(N)c([N+](=O)[O-])c1,inactive,
Cc1cc(C(=O)O)ccc1[N+](=O)[O-],inactive,
CCOC(=O)NCCOc1ccc(Oc2ccccc2)cc1,61.1 µM (active),
CC(=O)OC[C@H]1O[C@@H](n2ncc(=O)[nH]c2=O)[C@H](OC(C)=O)[C@@H]1OC(C)=O,inactive,
